In PubChem BioAssay (NCI) one finds growth data, which are given here for seven molecules.

About 83,000 compounds went through this panel and 20% of them were active in at least one assay; those are over-represented in the sample as a whole.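 Each cell line was grown in a 96-well plate and treated with one concentration of compound for 48 hours. Values below 10 were considered active.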 Unmarked numbers belong to inactive results. Active and inactive are the calls of the source.

Some test systems named below: SK-MEL-2 melanoma; EKVX NSCLC; SN12C renal; UO-31 renal; TK-10 renal; ACHN renal; CAKI-1 renal; A498 renal; CCRF-CEM leukemia; MOLT-4 leukemia; SR leukemia; RPMI-8226 leukemia; OVCAR-8 ovarian; OVCAR-5 ovarian; OVCAR-4 ovarian; SK-OV-3 ovarian; IGROV1 ovarian; OVCAR-3 ovarian; HS 578T breast; NCI/ADR-RES ovarian.
Experiment in all cases: NCI-60 one-dose screen, 48 h (100 = growth as untreated, 0 = no growth, -100 = all killed)
Settings in all cases: 10 µM unless noted

With `CCCCNP1(NCCCC)=NP(NCCCC)(NCCCC)=NP(NCCCC)(NCCCC)=NP(NCCCC)(NCCCC)=N1`, the growth in the assay with SK-MEL-2 melanoma was -23.1% (active); in the assay on EKVX NSCLC, -17.2% (active); in the assay on SN12C renal it was 20.1%; in the assay with UO-31 renal, 37.6%; with TK-10 renal it was 13.6%; in the assay on ACHN renal, 33.9%. In addition, the growth with CAKI-1 renal was 64.4%; in the assay on A498 renal, 4.56% (active); in the assay with CCRF-CEM leukemia, -16.8% (active); in the assay on MOLT-4 leukemia, -38.5% (active); with SR leukemia, -51.8% (active); in the assay with RPMI-8226 leukemia, -41.7% (active). Further, the growth was 16.7% in the assay with OVCAR-8 ovarian; 16.7% in the assay on OVCAR-5 ovarian; 16.9% in the assay with OVCAR-4 ovarian; 7.65% (active) with SK-OV-3 ovarian; 30.7% in the assay with IGROV1 ovarian; -48.7% (active) in the assay with OVCAR-3 ovarian. For the same molecule, the growth in the assay with HS 578T breast was -7.98% (active); in the assay on NCI/ADR-RES ovarian, 97.2%.

Take `OC(c1cccc(C(F)(F)F)c1)c1cnccc1NC1CCCCCC1` (stereo not given): the growth in the assay on SK-MEL-2 melanoma is 43%; in the assay with EKVX NSCLC, 57.3%; with SN12C renal, 54.1%; with UO-31 renal, 28.7%; in the assay on TK-10 renal, 60.4%; with ACHN renal, 43.9%. The growth in the assay with CAKI-1 renal is 40.4%; in the assay on A498 renal, 50.3%; in the assay on CCRF-CEM leukemia, 30.5%; with MOLT-4 leukemia it was 22.6%; in the assay on SR leukemia, -14.7% (active); with RPMI-8226 leukemia, -30.1% (active). Further, the growth with OVCAR-8 ovarian is 58.2%; in the assay with OVCAR-5 ovarian, 79.8%; in the assay on OVCAR-4 ovarian, 52.7%; in the assay with SK-OV-3 ovarian, 71.4%; in the assay on IGROV1 ovarian it was 44.2%; in the assay on OVCAR-3 ovarian, 57.5%. Besides, the growth in the assay on HS 578T breast is 64.4%; in the assay on NCI/ADR-RES ovarian it was 39.2%.

As for `Oc1c(Cl)cc(Cl)cc1CNc1nccnn1`, the growth with SK-MEL-2 melanoma was 115%; with EKVX NSCLC it was 94.4%; in the assay with SN12C renal, 90.4%; in the assay on UO-31 renal it was 93.5%; in the assay on TK-10 renal it was 113%; in the assay on ACHN renal, 99.8%. Further, the growth in the assay with CAKI-1 renal is 89.6%; in the assay with A498 renal it was 88.7%; with CCRF-CEM leukemia, 111%; with MOLT-4 leukemia it was 101%; with SR leukemia, 93.5%; with RPMI-8226 leukemia, 105%. Also, the growth in the assay on OVCAR-8 ovarian is 108%; with OVCAR-5 ovarian, 101%; in the assay on OVCAR-4 ovarian, 106%; in the assay with SK-OV-3 ovarian, 107%; in the assay with IGROV1 ovarian it was 96.3%; in the assay with OVCAR-3 ovarian it was 92.1%. The growth was 114% in the assay with HS 578T breast and 98.5% in the assay with NCI/ADR-RES ovarian.

For `CC(=O)OC1Oc2cc(C)c(C)cc2-c2oc(=O)c(-c3cc4ccc(N(C)C)cc4oc3=O)cc21` (stereo not given), the growth in the assay on SK-MEL-2 melanoma was 92.4%; in the assay with EKVX NSCLC it was 41.5%; in the assay on SN12C renal, 84.2%; with UO-31 renal, 51.4%; in the assay with TK-10 renal, 89.6%; in the assay on ACHN renal, 103%. Besides, the growth in the assay with CAKI-1 renal was 65.4%; with A498 renal it was 57.8%; with CCRF-CEM leukemia, 54.9%; in the assay with MOLT-4 leukemia it was -17.4% (active); in the assay on SR leukemia, -41.6% (active); in the assay on RPMI-8226 leukemia, 29.4%. Further, the growth was 75.9% in the assay on OVCAR-8 ovarian; 86.4% with OVCAR-5 ovarian; 89.8% with OVCAR-4 ovarian; 78.2% in the assay on SK-OV-3 ovarian; 93.2% in the assay with IGROV1 ovarian; 94.1% in the assay with OVCAR-3 ovarian. Further, the figures for the growth in the assay with HS 578T breast and with NCI/ADR-RES ovarian were 112% and 64.7%, respectively.

Turning to `O=C1c2cccnc2C(=O)c2c1c(C(=O)OCCN1CCOCC1)c1ccccn21`, the growth was 7.23% (active) in the assay with SK-MEL-2 melanoma; 13.1% in the assay with EKVX NSCLC; -30.4% (active) in the assay on SN12C renal; -26.7% (active) with UO-31 renal; -6.05% (active) in the assay with TK-10 renal; 7.94% (active) in the assay on ACHN renal. In addition, the growth is 14.4% in the assay on CAKI-1 renal; -30.4% (active) in the assay with A498 renal; 8.9% (active) in the assay on CCRF-CEM leukemia; -16.2% (active) in the assay on MOLT-4 leukemia; -10.1% (active) with SR leukemia; 10.1% with RPMI-8226 leukemia. Further, the growth is 9.13% (active) with OVCAR-8 ovarian; -9.33% (active) in the assay on OVCAR-5 ovarian; 24.2% in the assay on OVCAR-4 ovarian; -0.946% (active) with SK-OV-3 ovarian; 1.32% (active) with IGROV1 ovarian; -6.91% (active) in the assay with OVCAR-3 ovarian. Besides, the growth is 30.3% with HS 578T breast and 5.58% (active) with NCI/ADR-RES ovarian.

For `CSc1ncnc2c1ncn2C1CCCO1` (stereo not given), the growth was 99.3% with SK-MEL-2 melanoma; 95.6% in the assay with EKVX NSCLC; 99.1% in the assay with SN12C renal; 92.1% in the assay with UO-31 renal; 106% with TK-10 renal; 99% with ACHN renal. The growth was 79.1% in the assay with CAKI-1 renal; 146% with A498 renal; 109% in the assay with CCRF-CEM leukemia; 106% with MOLT-4 leukemia; 113% in the assay on SR leukemia; 104% in the assay on RPMI-8226 leukemia. Moreover, the growth in the assay on OVCAR-8 ovarian is 109%; in the assay with OVCAR-5 ovarian, 98.3%; in the assay with OVCAR-4 ovarian, 95.1%; in the assay on SK-OV-3 ovarian it was 104%; with IGROV1 ovarian it was 120%; with OVCAR-3 ovarian it was 120%. Moreover, the growth in the assay with HS 578T breast is 103%; with NCI/ADR-RES ovarian, 101%.

On to `Nc1nc(SCc2ccccc2)c2ncn(C3CCCC3)c2n1`, for which the growth in the assay with SK-MEL-2 melanoma is 94.6%; with EKVX NSCLC it was 99.6%; with SN12C renal, 107%; in the assay with UO-31 renal it was 89.9%; in the assay on TK-10 renal it was 125%; in the assay on ACHN renal, -81.5% (active). For the same molecule, the growth in the assay on CAKI-1 renal is 102%; with A498 renal, 102%; in the assay on CCRF-CEM leukemia, 96.3%; with MOLT-4 leukemia, 113%; with SR leukemia it was 81.4%; in the assay with RPMI-8226 leukemia, 92.9%. For the same molecule, the growth is 110% with OVCAR-8 ovarian; 96.4% with OVCAR-5 ovarian; 101% with OVCAR-4 ovarian; 107% in the assay with SK-OV-3 ovarian; 98.1% in the assay with IGROV1 ovarian; 112% in the assay on OVCAR-3 ovarian. In addition, the growth in the assay on HS 578T breast is 139%; in the assay with NCI/ADR-RES ovarian, 92.5%.
